Active and inactive are the calls of the source.
What was measured:
[1] = system: Human papillomavirus type 1a protein E7 (residues 44-93); experiment: HPV1a E7 fragment binders on microarrays, primary screen, biochemical, small-molecule microarray, residues 44-93, 635 nm fluorescence (AID 1108); conditions: small-molecule microarray binding, fluorescence 635 nm; higher = more signal;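 note: E7 fragment applied at 1 µg/mL in TBST for 1 h at 4 C; score combines spot fluorescence with its signal to noise ratio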
[2] = modulators of HCV replicon luciferase signal, primary screen, HCV replication inhibitor project, Huh7 cells, luciferase reporter (AID 1109); conditions: 48 h, higher = more signal;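 note: huh7 hepatoma cells harbouring a luciferase neomycin HCV replicon reporter; luciferase luminescence as measure of HCV replicon replication; test concentration not given here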
[3] = molecular target: Left-right determination factor 2 (Homo sapiens) (UniProt O00292); experiment: LEFTY2 binders on small-molecule microarrays, primary screen, biochemical, small-molecule microarray, 635 nm fluorescence scan (AID 1110); conditions: LEFTY2 binding, higher = more signal
Left-right determination factor 2 (Homo sapiens), sequence (O00292 whole entry, looked up): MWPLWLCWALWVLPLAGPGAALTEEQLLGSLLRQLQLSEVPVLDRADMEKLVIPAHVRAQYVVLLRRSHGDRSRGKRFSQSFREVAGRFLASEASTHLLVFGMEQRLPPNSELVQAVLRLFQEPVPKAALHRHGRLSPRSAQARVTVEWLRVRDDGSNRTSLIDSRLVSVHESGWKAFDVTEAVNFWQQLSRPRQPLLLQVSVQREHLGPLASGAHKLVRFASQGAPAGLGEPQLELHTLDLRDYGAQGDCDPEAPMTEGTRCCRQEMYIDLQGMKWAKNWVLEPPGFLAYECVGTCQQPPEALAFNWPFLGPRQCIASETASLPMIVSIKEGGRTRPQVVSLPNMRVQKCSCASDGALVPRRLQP

[4] = molecular target: Calmodulin-1 (Homo sapiens) (UniProt P0DP23); experiment: CALM1 binders on microarrays, EGTA buffer, profiling panel, biochemical, small-molecule microarray, Cy5-labelled CALM1 (AID 1111); conditions: Cy5-CALM1 binding fluorescence, higher = more signal;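 note: labelled calmodulin applied in Tris saline Tween buffer holding calcium plus EGTA and DTT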
[5] = molecular target: Calmodulin-1 (Homo sapiens) (UniProt P0DP23); experiment: calcium-bound CALM1 binders on microarrays, profiling panel, artefact control for SMM control-protein annotation, biochemical, small-molecule microarray, Cy5-labelled CALM1, plus calcium (AID 1112); conditions: Cy5-CALM1 binding fluorescence, higher = more signal;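 note: score merges spot fluorescence with signal to noise from triplicate slides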
[6] = small-molecule microarray binders of probe aWnt5a, primary screen, biochemical, biotinylated probe, 635/667 nm fluorescence (AID 1113); conditions: higher = more signal;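 note: score merges 667 nm fluorescence intensity with signal-to-noise per printed feature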
[7] = small-molecule microarray binders of probe aShh, primary screen, biochemical, biotinylated probe, 635/667 nm fluorescence (AID 1114); conditions: higher = more signal;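 note: probe is biotin-labelled aShh protein from a stem cell growth factor screen; measures binding of labelled protein to compounds printed on the slide; score merges feature fluorescence at 667 nm with signal-to-noise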
[8] = small-molecule microarray binders of probe aNog, primary screen, biochemical, biotinylated probe, 635/667 nm fluorescence (AID 1115); conditions: higher = more signal;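 note: probe is biotinylated aNog protein used at 0.15 µg/mL for 1 h at 4 C; z-score combines 667 nm fluorescence of each spot with its signal to noise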
[9] = molecular target: Torsin-1A-interacting protein 1 (Homo sapiens) (UniProt Q5JTV8); experiment: LAP1 binders from COS7 cell lysate, primary screen, small-molecule microarray, 635/667 nm fluorescence (AID 1116); conditions: COS7-hLAP1 lysate binding, 635 nm fluorescence, higher = more signal
Torsin-1A-interacting protein 1 (Homo sapiens), sequence (Q5JTV8 whole entry, looked up): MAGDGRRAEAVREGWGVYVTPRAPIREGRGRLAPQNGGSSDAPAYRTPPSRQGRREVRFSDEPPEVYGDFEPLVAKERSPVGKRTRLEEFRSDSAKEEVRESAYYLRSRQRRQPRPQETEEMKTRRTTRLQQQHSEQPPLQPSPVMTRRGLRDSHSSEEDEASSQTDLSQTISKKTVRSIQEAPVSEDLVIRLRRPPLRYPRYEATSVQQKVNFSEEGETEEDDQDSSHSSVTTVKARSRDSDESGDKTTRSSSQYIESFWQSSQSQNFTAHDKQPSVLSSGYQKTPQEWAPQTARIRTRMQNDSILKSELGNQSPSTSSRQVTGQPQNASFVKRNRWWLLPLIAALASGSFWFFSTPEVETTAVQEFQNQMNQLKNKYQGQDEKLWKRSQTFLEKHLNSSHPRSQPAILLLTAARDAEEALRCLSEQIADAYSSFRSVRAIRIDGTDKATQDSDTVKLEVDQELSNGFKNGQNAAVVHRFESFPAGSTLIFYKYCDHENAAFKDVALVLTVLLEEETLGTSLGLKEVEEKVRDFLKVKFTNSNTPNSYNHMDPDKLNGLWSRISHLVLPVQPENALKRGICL

[10] = molecular target: Alpha-bungarotoxin (Bungarus multicinctus) (UniProt P60615); experiment: alpha-bungarotoxin binders on microarray, profiling panel, artefact control for SMM control protein annotation, biochemical, small-molecule microarray, Alexa647 label, 635/667 nm fluorescence (AID 1117); conditions: alpha-BTX-A647 binding fluorescence, higher = more signal
Alpha-bungarotoxin (Bungarus multicinctus), sequence (P60615 whole entry, looked up): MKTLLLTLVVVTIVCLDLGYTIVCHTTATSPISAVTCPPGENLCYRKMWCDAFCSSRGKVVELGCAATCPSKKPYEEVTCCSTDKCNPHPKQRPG

[11] = molecular target: Albumin (Bos taurus) (UniProt P02769); experiment: bovine serum albumin binders on microarray, profiling panel, artefact control for SMM control protein annotation, biochemical, small-molecule microarray, Alexa647 label, 635/667 nm fluorescence (AID 1118); conditions: BSA-A647 binding, fluorescence 635 nm, higher = more signal;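 note: score merges 667 nm emission intensity and signal-to-noise per printed compound spot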
Albumin (Bos taurus), sequence (P02769 whole entry, looked up): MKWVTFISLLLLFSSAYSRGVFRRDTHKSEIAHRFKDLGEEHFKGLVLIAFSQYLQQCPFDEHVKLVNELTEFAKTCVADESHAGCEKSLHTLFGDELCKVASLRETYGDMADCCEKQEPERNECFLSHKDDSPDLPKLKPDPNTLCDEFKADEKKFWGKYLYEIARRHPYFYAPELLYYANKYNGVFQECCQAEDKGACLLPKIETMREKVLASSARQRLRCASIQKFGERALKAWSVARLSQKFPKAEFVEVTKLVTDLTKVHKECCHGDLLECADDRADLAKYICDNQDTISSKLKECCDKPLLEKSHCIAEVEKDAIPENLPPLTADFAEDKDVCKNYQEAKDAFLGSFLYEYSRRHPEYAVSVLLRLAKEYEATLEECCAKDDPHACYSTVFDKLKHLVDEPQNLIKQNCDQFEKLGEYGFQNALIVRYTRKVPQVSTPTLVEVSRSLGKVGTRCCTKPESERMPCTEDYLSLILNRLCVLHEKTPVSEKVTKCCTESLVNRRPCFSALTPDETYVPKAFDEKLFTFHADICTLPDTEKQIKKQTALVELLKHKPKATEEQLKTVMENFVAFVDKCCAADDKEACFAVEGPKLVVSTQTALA

[12] = small-molecule microarray binders of probe aXIP, primary screen, biochemical, NeuroSMM set, 635/667 nm fluorescence (AID 1119); conditions: higher = more signal, called active from +8 up or from −8 down;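 note: probe is the protein aXip251-270 applied at 1 µg/mL to compound-printed slides; binding of probe to printed compounds measured as 667 nm fluorescence plus signal to noise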
[13] = small-molecule binders of probe aNOTCH3, primary screen, biochemical, small-molecule microarray, 635/667 nm fluorescence (AID 1120); conditions: higher = more signal;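 note: probe is a biotin-tagged antibody raised against NOTCH3 rather than NOTCH3 protein; score merges spot fluorescence near 667 nm with spot signal to noise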
[14] = small-molecule binders of probe aNOTCH2, primary screen, biochemical, small-molecule microarray, 635/667 nm fluorescence (AID 1121); conditions: higher = more signal;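 note: score merges feature fluorescence read at 667 nm with its signal to noise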
[15] = molecular target: Carbonic anhydrase 2 (Homo sapiens) (UniProt P00918); experiment: CAII small-molecule binders, profiling panel, biochemical, small-molecule microarray, Alexa647-labelled CAII (AID 1122); conditions: CAII-A647 binding fluorescence, higher = more signal
[16] = COS7 lysate on small-molecule microarray, probe aHis, 635 nm (AID 1123); conditions: COS7 cell lysate, fluorescence, higher = more signal;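 note: z-score combines 667nm fluorescence intensity with signal-to-noise per printed compound spot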
[17] = compound binding in COS7 lysate, probe aLAP1, primary screen, cell lysate, small-molecule microarray (AID 1124); conditions: probe aLAP1, fluorescence, higher = more signal;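 note: lysate comes from COS7 cells expressing LAP1 and is applied at 0.3 µg/mL; score merges spot fluorescence near 667 nm with signal-to-noise over triplicate slides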
[18] = system: Sam68 (KHDRBS1); experiment: Sam68 small-molecule binders, primary screen, biochemical, small-molecule microarray, 635 nm fluorescence (AID 1125); conditions: small-molecule microarray binding, higher = more signal;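 note: score merges 667 nm channel intensity with signal to noise over triplicate slides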
[19] = system: Chordin-like protein 2 (CHRDL2); experiment: CHRDL2 small-molecule binders, primary screen, biochemical, small-molecule microarray, 635 nm fluorescence (AID 1126); conditions: small-molecule microarray binding, fluorescence 635 nm; higher = more signal;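 note: printed compound slides probed with Chrdl2 protein at 4 µg/mL for 1 h at 4 C; score merges 667 nm emission intensity with signal to noise over three replicate slides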
[20] = molecular target: Concanavalin-A (Canavalia ensiformis) (UniProt P02866); experiment: ConA small-molecule binders, primary screen, artefact control for SMM control protein annotation, biochemical, small-molecule microarray, Alexa647 label, 635 nm (AID 1127); conditions: ConA-A647 binding fluorescence, higher = more signal;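 note: z combines 667 nm emission intensity with signal-to-noise across three replicate slides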
Concanavalin-A (Canavalia ensiformis), sequence (P02866 whole entry, looked up): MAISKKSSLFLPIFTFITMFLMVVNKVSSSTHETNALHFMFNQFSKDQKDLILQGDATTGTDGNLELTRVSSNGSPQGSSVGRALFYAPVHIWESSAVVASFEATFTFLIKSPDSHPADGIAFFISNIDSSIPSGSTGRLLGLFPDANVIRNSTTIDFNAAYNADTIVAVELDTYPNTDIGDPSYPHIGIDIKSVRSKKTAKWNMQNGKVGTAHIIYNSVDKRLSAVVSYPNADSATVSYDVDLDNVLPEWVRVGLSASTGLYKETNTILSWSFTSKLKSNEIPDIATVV

SMILES | composite z-score [1] | z-score [2] | composite z-score [3] | composite z-score [4] | composite z-score [5] | composite z-score [6] | composite z-score [7] | composite z-score [8] | composite z-score [9] | composite z-score [10] | composite z-score [11] | composite Z-score [12] | composite z-score [13] | composite z-score [14] | composite z-score [15] | composite z-score [16] | composite z-score [17] | composite z-score [18] | composite z-score [19] | composite z-score [20]
O=C1O[C@@H](c2ccccc2)[C@@H](c2ccccc2)N2[C@@H](c3ccc(OCCO)cc3)[C@]3(C(=O)Nc4ccc(C#CCCO)cc43)[C@@H](C(=O)N3CCN(c4ncccn4)CC3)[C@H]12 | 1.44 | -0.347 | 0.669 | 0.732 | 0.073 | 0.0115 | 0.151 | -0.601 | 0.842 | 1.75 | 0.536 | 0.337 (inactive) | 0.143 | -0.0684 | 0.485 | 1.87 | 0.188 | 1.32 | 0.168 | 1.17
N#Cc1ccc(NN2C(C(O)CCc3ccccc3)C=CC3C(=O)N(c4ccccc4)C(=O)C32)cc1 (stereo not given) | -0.317 | -0.123 | -0.111 | 1.59 | 0.0484 | 0.0785 | 0.108 | -0.428 | 2.95 | 0.969 | 1.06 | 0.265 (inactive) | 0.123 | 0.0532 | 0.745 | 2.21 | 0.647 | 0.924 | -0.794 | 0.831
C=CCc1cccc([C@@H]2[C@@H](C)CC[C@H]3C(=O)N4[C@H](c5cccc(CC=C)c5)[C@@H](C)CC[C@H]4C(=O)N23)c1 | 0.227 | -3.5 | 1.09 | 0.254 | -0.831 | 0.0893 | 0.0899 | -0.216 | 0.373 | 1.88 | 0.593 | 0.576 (inactive) | 0.0827 | -0.0304 | 0.244 | 0.564 | 0.035 | 0.55 | 0.977 | 1.03
O=C1NC(=O)C2C1C=CC(C(O)C=Cc1ccc([N+](=O)[O-])cc1)N2Nc1ccccn1 (stereo not given) | -0.581 | 0.807 | 0.909 | -0.438 | -0.544 | -0.14 | 0.265 | -0.142 | 1.45 | 0.224 | -0.0573 | 1.28 (inactive) | 0.0104 | 0.0337 | 0.863 | 1.4 | 1.07 | -0.257 | 1.39 | 0.367
C[C@H]1COC(=O)[C@H](Cc2ccccc2)NC(=O)[C@@H](C)COC(=O)[C@H](Cc2ccccc2)NC1=O | 0.844 | -0.0223 | 0.597 | 0.359 | -0.589 | -0.236 | 0.0711 | -0.0026 | 1 | 0.856 | 0.732 | 0.0705 (inactive) | -0.0377 | -0.0967 | 0.447 | 0.612 | 0.275 | 1.27 | 0.845 | 0.892
COC(=O)[C@@]1(Cc2ccccc2)[C@H]2c3cc(C(=O)N4CCCC4)n(CCN4CNCC4=O)c3C[C@H]2CN1C(=O)c1ccccc1 | 0.871 | -0.857 | 0.172 | 1.91 | 0.265 | -0.0519 | -0.288 | -0.197 | 0.911 | 0.98 | 0.963 | 0.0178 (inactive) | 0.119 | -0.173 | 0.924 | 3.04 | 0.808 | 0.28 | -0.634 | 1.2
CCOC(=O)C1=CC[C@@H](c2ccccc2)N(S(=O)(=O)c2ccc(C)cc2)[C@H]1C | 1.47 | -2.88 | 0.902 | 0.764 | 0.665 | 0.101 | -0.214 | 0.787 | 0.682 | 1.74 | 0.972 | 0.102 (inactive) | 0.29 | 0.0832 | 0.671 | 2.49 | 0.689 | 1.29 | 0.416 | 1.05
Cc1ccc(N2C(=O)c3ccccc3[C@@H](C(=O)NCC(F)(F)F)[C@@H]2c2ccc(CO)cc2)nc1 | -2.16 | 0.643 | -3.15 | -1.65 | -0.526 | -0.226 | -0.0626 | -0.3 | 0.153 | -1.81 | -0.0791 | 0.352 (inactive) | -0.185 | -0.0674 | 0.844 | -0.786 | -0.415 | -1.85 | -2.4 | -1.9
CC/C=C/C(=O)N(C[C@@H]1CCCO1)[C@@H]1CC(C(=O)NCCO)=C[C@H](Oc2c(I)cc(CO)cc2OC)[C@H]1O | -0.2 | -0.277 | 0.208 | -0.33 | 0.0262 | 0.497 | 0.138 | 0.124 | 0.371 | 0.515 | 0.74 | 0.465 (inactive) | 0.0208 | -0.103 | 0.721 | 1.42 | 0.739 | 0.787 | -0.355 | -0.629
C#CCCCON=C1C[C@@H](O)[C@@H](O)[C@@H]2[C@@H]3C(=O)N(Cc4ccc5c(c4)OCO5)C(=O)[C@@H]3CC[C@@H]12 | 0.449 | 0.0713 | 0.448 | 0.127 | -0.19 | -0.096 | 0.147 | 0.0136 | -0.0849 | 1.4 | 0.352 | -0.0164 (inactive) | 0.0225 | -0.148 | 0.227 | 0.537 | -0.0088 | 0.005 | 0.187 | 0.858
CO[C@H]1O[C@H](CO)[C@@H](OC(=O)Nc2ccc(Oc3ccccc3)cc2)[C@H](OC(=O)Nc2ccccc2-c2ccccc2)[C@H]1OC(=O)Nc1ccccc1-c1ccccc1 | 0.383 | -3.97 | 0.975 | 2.09 | -0.107 | 0.0676 | 0.11 | 0.786 | 1.77 | 2.98 | 0.892 | -0.0478 (inactive) | 0.289 | -0.0519 | 0.442 | 2.68 | 1.26 | 1.31 | 0.203 | 1.18
CO[C@H]1O[C@H](CO)[C@@H](OC(=O)CCc2ccccc2)[C@@H]2OC(=O)[C@H](Cc3cccc(Br)c3)C/C=C/C[C@@H](Cc3cccc(Br)c3)C(=O)O[C@@H]12 | 0.234 | -0.93 | -0.798 | -0.638 | -0.282 | -0.0819 | 0.103 | 0.146 | -0.0066 | 2.14 | 0.803 | 0.258 (inactive) | -0.15 | -0.114 | 0.76 | 1.04 | 0.0054 | 0.7 | -1.41 | 0.014
[N-]=[N+]=NCc1ccccc1C[C@]1(C(N)=O)N=C(c2ccc(OCCCO)cc2)O[C@H]1c1ccccc1CN=[N+]=[N-] | 0.842 | -2.34 | -0.854 | 1.98 | 1.12 | 0.0286 | 0.84 | 0.653 | 1.32 | 1.56 | 1.05 | -0.469 (inactive) | 0.0254 | 0.0256 | 0.667 | 2.16 | 0.641 | 1.31 | -1.12 | 0.991
C=CC[C@]1(C(=O)OC)N=C(c2ccc(OCCCO)cc2)O[C@H]1c1ccccc1CN=[N+]=[N-] | -0.044 | -1.31 | -0.978 | -0.643 | 0.369 | 0.0251 | -0.0289 | 0.121 | 0.782 | 1.14 | -0.573 | 3.17 (inactive) | -0.0598 | 0.122 | 0.206 | 2.41 | -0.0978 | -1.11 | -0.45 | -1.06
Cc1ccc(S[C@]2(C(=O)NC3CC3)CC(=O)N(Cc3cc(C(F)(F)F)cc(C(F)(F)F)c3)[C@@H]2c2ccc(CO)cc2)cc1 | 0.892 | -1.17 | 0.267 | -0.125 | -0.493 | -0.175 | -0.174 | -0.491 | -0.0118 | 0.296 | 0.371 | -0.421 (inactive) | -0.0345 | -0.169 | 0.375 | 0.42 | 1.13 | 0.792 | 0.115 | 0.633

— PubChem BioAssay
